# Results reported in PubChem BioAssay (EPA / NIEHS).
# Active and inactive are the calls of the source. Rule for the calls: active = hit-call score of the fitted dose curve at least 0.9, where 1 is the maximum; inactive = score below 0.9.
# Target: X-box-binding protein 1 (Homo sapiens) (UniProt P17861)
# Assay: ATG_Xbp1_CIS: Attagene CIS-FACTORIAL HepG2 Assay for human X-box Binding Protein 1 (XBP1) (AID 2282972)
# Conditions: HepG2 XBP1 cis-element reporter, Attagene multiplex; actives raise or lower the signal
# Description: ATG_CIS is a cell-based, multiplexed-readout assay that uses HepG2, a human liver cell line, with measurements taken at 24 hours after chemical dosing in a 24-well plate.ATG_Xbp1_CIS is one of 52 assay component(s) measured or calculated from the ATG_CIS assay. It is designed to make measurements of mRNA induction, a form of inducible reporter, as detected with fluorescence intensity signals by Reverse transcription polymerase chain reaction (RT-PCR) and Capillary electrophoresis technology.Data from the assay component ATG_Xbp1_CIS was analyzed into 1 assay endpoint. This assay endpoint, ATG_Xbp1_CIS, was analyzed with bidirectional fitting relative to DMSO as the negative control and baseline of activity. Using a type of inducible reporter, measures of mRNA for gain or loss-of-signal activity can be used to understand the reporter gene at the transcription factor-level as they relate to the gene XBP1. Furthermore, this assay endpoint can be referred to as a primary readout, because this assay has produced multiple assay endpoints where this one serves a reporter gene function. To generalize the intended target to other relatable targets, this assay endpoint is annotated to the dna binding intended target family, where the subfamily is basic leucine zipper.
# Human liver HepG2 cells are transiently transfected with multiple reporter transcription units (MRTUs) in 6-well plates using FuGene 6 reagent (Roche; 3 ml FuGene/1 mg DNA). The MRTU constructs are regulated by a cis-regulating element (promoter). […] A major difference between the CIS and TRANS system is that in CIS activities of endogenous TFs are measured, whereas the TRANS assay evaluates changes in activities of exogenous, chimeric NR-Gal4 proteins. […] At the end of 24 hour incubation, total RNA was isolated using TriZol reagent (Invitrogen). The isolated RNA is then reverse-transcribed using oligo(dT) primer and Mo-MLV reverse transcriptase (Invitrogen) with DNAse I (Ambion) treatment for 30 min. The one-tenth of the produced cDNA was amplified by PCR using Taq DNA polymerase (Invitrogen) and two reporter sequence-specific primers. The PCR products were fluorescently labeled by primer extension with 6-arboxyfluorescein (6-FAM) 5'-labeled reporter sequence-specific primer (2 min at 95 C, 20 s at 68 C and 10 min at 72 C) and these products were digested with 5U of HpaI (New England Biolabs) for 2h at 37 C. The fragments were purified using Qiaquick PCR columns (Qiagen), analyzed on an ABI 3130xL genetic analyzer (Applied Biosystems) with peak positions identified by using a set of X-rhodamine (ROX)-labeled MapMarker1000 molecular weight standards (BioVentures). The raw capillary electrophoresis data was processed using Attagraph software (Attagene).
# Chain of X-box-binding protein 1 (Homo sapiens) (P17861 whole entry, looked up): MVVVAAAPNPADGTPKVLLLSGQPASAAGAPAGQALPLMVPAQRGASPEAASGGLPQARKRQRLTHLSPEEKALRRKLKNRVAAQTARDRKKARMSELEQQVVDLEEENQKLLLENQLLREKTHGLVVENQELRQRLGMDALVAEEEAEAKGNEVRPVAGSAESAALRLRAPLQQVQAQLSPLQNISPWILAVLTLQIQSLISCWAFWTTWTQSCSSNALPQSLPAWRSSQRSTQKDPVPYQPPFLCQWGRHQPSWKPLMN
SMILES,outcome,AC50
O=P(O)(O)CN(CP(=O)(O)O)CP(=O)(O)O,inactive,
Oc1ccc(-c2ccccc2)cc1,,69.4 µM (active)
CN(C)N=O,inactive,
Clc1ccc(COC(Cn2ccnc2)c2ccc(Cl)cc2Cl)cc1 (stereo not given),inactive,
OCC(O)CCl (stereo not given),inactive,
CCCCCCCCc1ccc(O)cc1,inactive,
Oc1c(I)cc(I)cc1I,,33.6 µM (active)
CCC(C)(C)c1ccc(O)c(C(C)(C)CC)c1,inactive,
CCOP(=S)(OCC)SCCS(=O)(=O)CC,inactive,
ClC(Cl)=C(Cl)C(Cl)=C(Cl)Cl,,137 µM (active)
ClCCBr,inactive,
Cl/C=C\C[N+]12CN3CN(CN(C3)C1)C2,inactive,
CC(C)(C)CC(C)(C)c1ccc(O)cc1,inactive,
CC(C)(c1ccccc1)c1ccc(O)c(C(C)(C)c2ccccc2)c1,,10.1 µM (active)
Cc1ccc(N)cc1Cl,inactive,
O=[N+]([O-])c1c(Cl)c(Cl)cc(Cl)c1Cl,inactive,
CC(C)CCCCCCOC(=O)c1ccccc1C(=O)OCCCCCCC(C)C,inactive,
CC(C#N)CCC#N (stereo not given),inactive,
CCOP(=O)(CN(CCO)CCO)OCC,inactive,
CC(C)OC(=O)Nc1ccccc1,inactive,

SMILES,outcome,AC50
COc1ccc(OC)c(C=O)c1,inactive,
CCCCC(CC)CO[N+](=O)[O-] (stereo not given),inactive,
C=CCc1ccc(OC)cc1,inactive,
C=CC(=O)N(C)C,inactive,
C[C@]12CC[C@H](O)CC1=CC[C@@H]1[C@@H]2CC[C@]2(C)C(=O)CC[C@@H]12,inactive,
COC(=O)c1sccc1S(=O)(=O)NC(=O)Nc1nc(C)nc(OC)n1,inactive,
NC(=S)Nc1ccccc1,inactive,
COc1cc(OC)nc(NC(=O)NS(=O)(=O)c2ncccc2C(=O)N(C)C)n1,inactive,
Cl/C=C/Cl,inactive,
N#CCc1ccc(Cl)cc1,inactive,
C[C@H]1CCCC(=O)CCC/C=C/c2cc(O)cc(O)c2C(=O)O1,inactive,
O=C(NCO)NCO,inactive,
COS(=O)(=O)c1ccc(C)cc1,inactive,
C=CC(=O)OCCCCCC(C)C,inactive,
CC(=[OH+])/C=C(/C)[O-].CC(=[OH+])/C=C(/C)[O-].CC(=[OH+])/C=C(/C)[O-].[Fe],inactive,
N#Cc1ccccn1,inactive,
COP(=S)(OC)Oc1ccc(S(=O)(=O)N(C)C)cc1,inactive,
O=[N+]([O-])c1ccc(O)c([N+](=O)[O-])c1,inactive,
CC1(C)CCC(Cc2ccc(Cl)cc2)C1(O)Cn1cncn1 (stereo not given),inactive,
Cc1cc(=O)[nH]o1,inactive,
